Compound activity as filed in PubChem BioAssay.
CYP2C19 inh = blockers of cytochrome P450 2C19 activity – biochemical, luminescence, ADME assay, primary screen; P33261; CYP2C19 Supersomes, luciferin-H EGE luminescence, 30 min; inhibition, % at 5 µM; 21% of 96,000 active; AID 778, 2007;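 active = CYP2C19 inhibition above a set limit at 5 µM in the primary screen, cut at about 50% in these data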;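 note: plate controls were negative control wells for no effect and 2.5 mM tranylcypromine positive control for full effect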
CYP2C19 act = human CYP2C19 activators, primary screen, biochemical, luminescence. 96,000 tested, under 10 active. AID 1025, 2008. Cytochrome P450 2C19 (Homo sapiens), P33261. recombinant CYP2C19, luciferin-H EGE luminescence; stronger effect = higher value; 0 = fully inhibited enzyme, 1 = untreated enzyme. activation factor at 5 µM;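 active = activation factor of at least 2 at 5 µM in the primary screen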;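 note: 0 = wells with 2.5 mM tranylcypromine and 1 = vehicle-only wells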
CYP2C9 inh = blockers of cytochrome P450 2C9 activity – biochemical, luminescence, ADME assay, primary screen | CYP2C9 Supersomes, luciferin-H conversion | 20% of 96,000 active | AID 777, 2007 | inhibition, % at 5 µM;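 active = blocking of liver enzyme CYP2C9 beyond about 50% at 5 µM, limit read from the data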
Target sequence (P11712 whole entry, looked up): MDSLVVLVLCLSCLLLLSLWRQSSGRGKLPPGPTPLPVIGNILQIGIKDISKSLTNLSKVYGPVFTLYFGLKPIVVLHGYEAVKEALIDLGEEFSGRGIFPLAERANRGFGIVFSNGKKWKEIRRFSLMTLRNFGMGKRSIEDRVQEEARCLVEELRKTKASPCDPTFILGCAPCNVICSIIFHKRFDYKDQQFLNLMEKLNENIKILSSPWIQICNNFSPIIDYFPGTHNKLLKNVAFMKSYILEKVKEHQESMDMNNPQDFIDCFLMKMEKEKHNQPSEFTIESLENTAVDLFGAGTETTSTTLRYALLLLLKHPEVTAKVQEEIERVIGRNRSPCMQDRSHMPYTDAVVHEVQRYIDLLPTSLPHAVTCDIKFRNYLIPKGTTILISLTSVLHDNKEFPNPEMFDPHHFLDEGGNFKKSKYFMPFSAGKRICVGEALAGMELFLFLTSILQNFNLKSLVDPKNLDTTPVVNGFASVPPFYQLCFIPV
Cav3 T inh = Cav3.2 calcium influx blockers – cell-based, Fluo-4 calcium fluorescence, FDSS, MLSMR library, primary screen. Voltage-dependent T-type calcium channel subunit alpha-1H (Homo sapiens), O95180. Cav3.2-expressing cells; stronger effect = lower value. B-score at 10 µM. 4% of 100,000 active. AID 449739, 2010;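 active = single-dose well whose peak fluorescence ratio is a statistical outlier from its plate by either plate-standardised score or position-corrected B-score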
CYP2C9 activ = human CYP2C9 activators, primary screen, biochemical, luminescence. Cytochrome P450 2C9 (Homo sapiens), P11712. recombinant CYP2C9, luciferin-H conversion; stronger effect = higher value; factor 1 = untreated enzyme, 0 = blocked. activation factor at 5 µM. 1.4% of 96,000 active;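 active = activation factor of 2 or more for CYP2C9 at a 5 µM dose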;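 note: 0 = sulfaphenazole-blocked wells and 1 = vehicle-only wells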
PTK2B oligo ant = antagonists of Pyk2 self-association, primary screen, Q293 cells, FERM NanoBiT luminescence, HTS | z-score (the deposit names both 25 µM and 10 µM) | AID 1347419, 2020 | stronger effect = lower value | 0.83% of 99,000 active;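 active = Z-score of -3 or lower, scaled per plate to the spread of control and sample wells; inactive = z-score above -3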;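 note: negative z-score means lost luminescence so less FERM oligomerization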
Starred values were filed as active, the others as inactive; nt = no result given. An excerpt weighted towards active compounds, which were near 27% of everything screened.

SMILES	CYP2C19 inh	CYP2C19 act	CYP2C9 inh	Cav3 T inh	CYP2C9 activ	PTK2B oligo ant
Cc1ccc(-c2nc3ncccn3c2Nc2ccc3c(c2)OCCO3)cc1	-10.3	1.1	-4.7	-1.55	1	0.25
Cc1sc2ncnc(SCC(=O)N3CCN(C(=O)c4ccco4)CC3)c2c1C	11.1	0.9	38.3	0.98	0.6	0.62
OC1(c2ccc3c(c2)OCO3)CCN(Cc2ccccn2)CC1	-8.7	1.1	-23.1	0.357	1.2	0.42
N#C/C(=C\Nc1ccccc1O)c1nc2ccccc2o1	nt	nt	nt	nt	nt	-3.35*
Cc1ccc(C)c(C(=O)CC2(O)C(=O)N(C)c3ccccc32)c1 (stereo not drawn)	24.2	0.8	-3.6	-0.103	1	0.3
Cc1ccc(S(=O)(=O)Cn2nnnc2C(CC(C)C)N2CCN(c3ccccc3)CC2)cc1 (stereo not drawn)	nt	nt	nt	-0.763	nt	0.06
OCCNCc1cc(Br)ccc1OCc1ccc(Cl)cc1	52.9*	0.5	-3.2	nt	1	-0.31
CCCCCCc1cc2cc(-c3nnc(-c4ccccc4OC)o3)c(=O)oc2cc1O	48.3	0.5	96.7*	-4.25*	0	-3.1*
COc1ccc(CCNC(=O)CCC(=O)N2CCN(S(=O)(=O)c3ccccc3)CC2)cc1OC	43.5	0.6	32.9	0.773	0.7	0.09
COc1ccc(C2(C(=O)NCCCN(C)C)CCOCC2)cc1	-30.0	1.3	-5.5	nt	1.1	nt
Cc1ccc(C(C(=O)NCc2ccco2)N(C(=O)CNC(=O)c2cccs2)c2c(C)cc(C)cc2C)cc1 (stereo not drawn)	4.6	1	19.7	0.444	0.8	0.36
CC(C)CC(NC(=O)OC(C)(C)C)C(=O)NC(C(=O)N1CCCC1C(N)=O)C(C)C (stereo not drawn)	-9.5	1.1	-12.3	-0.00803	1.1	0.42
CC1CCN(C(=O)C2CCN(S(=O)(=O)c3cccc4nonc34)CC2)CC1	42.6	0.6	6.7	0.704	0.9	0.24
Cn1c(N)c(C(=O)COC(=O)C2CCCCC2)c(=O)n(C)c1=O	10.6	0.9	-3.7	0.806	1	0.16
CC1C(=O)N(c2ccc(S(=O)(=O)N(C)C)cc2)C1(/C=C/c1ccccc1)C(=O)NC1CCCC1 (stereo not drawn)	nt	nt	nt	nt	nt	-1.05
Cc1ccc(S(=O)(=O)CC#CCOC(=O)c2ccc([N+](=O)[O-])cc2)cc1	23.9	0.8	34.0	-0.0366	0.7	nt
COc1ccc(C(=O)NCC2OCCc3ccccc32)c(O)c1 (stereo not drawn)	90.3*	0.1	50.7*	0.045	0.5	-0.39
CCOC(=O)c1nnn(-c2nonc2N)c1-c1ccc(OC)cc1	98.1*	0	80.1*	-0.168	0.2	-0.52
O=C(NCCCn1ccnc1)c1cc(C(=O)C2CC2)c[nH]1	56.5*	0.4	60.9*	-0.441	0.4	0.08
CCOC(=O)Cn1c(S(=O)(=O)Cc2cccc(F)c2)nc(-c2ccccc2)c1-c1ccccc1	14.1	0.9	30.4	-3.35	0.7	-1.38
CCc1ccc(CCC(=O)Nc2nccs2)o1	57.9*	0.4	47.6	-0.0385	0.5	0.55
COCCOC(=O)C1=C(C)N=C2SCCC(=O)N2C1c1cccc(Br)c1 (stereo not drawn)	30.0	0.7	46.7	-1.24	0.5	-0.34
C1=CC2CC1CC2CN1CCN(Cc2ccccc2)CC1 (stereo not drawn)	52.6*	0.5	-7.9	0.797	1.1	0.05
CN1/C(=C\C(=O)COC(=O)Cn2nnc(-c3ccccc3)n2)C(C)(C)c2ccccc21	12.5	0.9	73.7*	-1.09	0.3	0.7
O=C(CSc1nc2ccccc2o1)Nc1nncs1	33.2	0.7	55.4*	0.428	0.4	0.42
SMILES	CYP2C19 inh	CYP2C19 act	CYP2C9 inh	Cav3 T inh	CYP2C9 activ	PTK2B oligo ant
O=C(Nc1ccc2c(c1)OCO2)C1CC(c2ccccc2Cl)=NO1 (stereo not drawn)	94.5*	0.1	-75.1	-0.759	1.8	0.2
O=C(COC(=O)c1cnccn1)c1ccc(Br)cc1	11.5	0.9	1.8	-0.576	1	0.07
CCOc1cc(C(=S)N2CCCCC2)ccc1OS(=O)(=O)c1ccc(Br)cc1	56.1*	0.4	69.1*	-4.86*	0.3	0.1
COC(=O)c1ccc(OCC(=O)c2ccccc2)cc1	74.9*	0.3	29.9	-0.0643	0.7	0.4
CCOc1cc(CNc2ccc(OC)cc2)cc(Br)c1OCC(=O)NC(C)(C)C	51.6*	0.5	58.7*	-1.83	0.4	-1.63
O=C(NCCCN1CCCC1=O)c1ccccc1NS(=O)(=O)c1ccc(F)cc1	43.0	0.6	28.8	1.86	0.7	0.4
N#Cc1cc(C(=O)c2cc(Br)ccc2O)cn(C2CC2)c1=O	50.8*	0.5	10.8	-0.475	0.9	-0.34
CC(C)(C)c1ccc(C(=O)OCCNC(=O)c2c(Cl)nc3ccccn23)cc1	59.1*	0.4	92.4*	-1.89	0.1	-3.17*
COc1ccc(OC)c(-n2c(SCC(N)=O)nnc2-c2c[nH]c3ccccc23)c1	38.7	0.6	58.4*	1.97	0.4	nt
CC(NC(=O)CSc1nc2ccccc2n1CCC#N)c1ccc(F)cc1 (stereo not drawn)	93.7*	0.1	54.7*	-1.31	0.5	-0.09
CSC1=NCCN1C(=O)Cc1cccs1	2.0	1	-1.5	0.29	1	nt
Cc1ccc(S(=O)(=O)N2CCN(S(=O)(=O)c3ccc(C)cc3)C2c2ccccc2)cc1	79.0*	0.2	-42.0	-4.16	1.4	0.05
O=C(CSc1nnc(-c2cccnc2)n1-c1ccccc1)N1CCN(c2ccc(F)cc2)CC1	92.0*	0.1	63.7*	4.04*	0.4	0.65
CCCC[C@@H]1CN=C(N)N1CC(C)(C)C	nt	nt	nt	2.14	nt	nt
Cc1cc(C(=O)CSc2nnc(-c3ccc(OC(F)F)cc3)o2)c(C)n1Cc1cccs1	31.3	0.7	24.4	-0.527	0.8	0.34
CC(Sc1ccc(Cl)cc1)C(=O)NCc1cccnc1 (stereo not drawn)	50.7*	0.5	33.1	2.03	0.7	0.4
CCCCNC(=O)COc1ccccc1[N+](=O)[O-]	nt	nt	nt	nt	nt	1.24
O=C(NCCO)c1ccc2nc(-c3ccco3)c(-c3ccco3)nc2c1	9.5	0.9	2.8	0.497	1	-1.17
Cc1nc2ccc(S(=O)(=O)NCC(=O)N3CCc4ccccc43)cc2s1	17.6	0.8	-66.1	0.196	1.7	0.67
COC(=O)c1ccc(C(=O)OC)c(NC(=O)COC(=O)C2CC2C)c1 (stereo not drawn)	77.7*	0.2	79.7*	-1.04	0.2	-0.18
